By AC50 is commonly meant the midpoint of the concentration-response curve, whichever way the signal moves.

Calls of active or inactive are those of the source. How the source made its calls: active means hit-call score of the fitted dose curve at least 0.9, where 1 is the maximum; inactive means score below 0.9.

The nature of this experiment: ATG_PPRE_CIS: Attagene CIS-FACTORIAL HepG2 Assay for human Peroxisome Proliferator-activated Response Element (PPRE) (AID 2282958). The conditions noted are these: HepG2 PPRE cis-element reporter, Attagene transcription factor profiling; actives raise or lower the signal. As to the method:
ATG_CIS is a cell-based, multiplexed-readout assay that uses HepG2, a human liver cell line, with measurements taken at 24 hours after chemical dosing in a 24-well plate.ATG_PPRE_CIS is one of 52 assay component(s) measured or calculated from the ATG_CIS assay. It is designed to make measurements of mRNA induction, a form of inducible reporter, as detected with fluorescence intensity signals by Reverse transcription polymerase chain reaction (RT-PCR) and Capillary electrophoresis technology.Data from the assay component ATG_PPRE_CIS was analyzed into 1 assay endpoint. This assay endpoint, ATG_PPRE_CIS, was analyzed with bidirectional fitting relative to DMSO as the negative control and baseline of activity. Using a type of inducible reporter, measures of mRNA for gain or loss-of-signal activity can be used to understand the reporter gene at the transcription factor-level as they relate to the gene PPARA and PPARD and PPARG. Furthermore, this assay endpoint can be referred to as a primary readout, because this assay has produced multiple assay endpoints where this one serves a reporter gene function. To generalize the intended target to other relatable targets, this assay endpoint is annotated to the nuclear receptor intended target family, where the subfamily is non-steroidal.
Human liver HepG2 cells are transiently transfected with multiple reporter transcription units (MRTUs) in 6-well plates using FuGene 6 reagent (Roche; 3 ml FuGene/1 mg DNA). The MRTU constructs are regulated by a cis-regulating element (promoter). […] A major difference between the CIS and TRANS system is that in CIS activities of endogenous TFs are measured, whereas the TRANS assay evaluates changes in activities of exogenous, chimeric NR-Gal4 proteins. […] At the end of 24 hour incubation, total RNA was isolated using TriZol reagent (Invitrogen). The isolated RNA is then reverse-transcribed using oligo(dT) primer and Mo-MLV reverse transcriptase (Invitrogen) with DNAse I (Ambion) treatment for 30 min. The one-tenth of the produced cDNA was amplified by PCR using Taq DNA polymerase (Invitrogen) and two reporter sequence-specific primers. The PCR products were fluorescently labeled by primer extension with 6-arboxyfluorescein (6-FAM) 5'-labeled reporter sequence-specific primer (2 min at 95 C, 20 s at 68 C and 10 min at 72 C) and these products were digested with 5U of HpaI (New England Biolabs) for 2h at 37 C. The fragments were purified using Qiaquick PCR columns (Qiagen), analyzed on an ABI 3130xL genetic analyzer (Applied Biosystems) with peak positions identified by using a set of X-rhodamine (ROX)-labeled MapMarker1000 molecular weight standards (BioVentures). The raw capillary electrophoresis data was processed using Attagraph software (Attagene).
In the case of `NC(=Nc1ccccc1)Nc1ccccc1`, the compound was called inactive.

Consider `O=C1CCCCC1`, for which the compound was classed as inactive.

As for `O=C1NC(=O)C(c2ccccc2)(c2ccccc2)N1`, the call was inactive.

For the compound `CCOCCOCCO`, the compound was classed as inactive.

`CC(=O)O[C@]1(C(C)=O)CC[C@H]2[C@@H]3C=C(Cl)C4=CC(=O)[C@@H]5C[C@@H]5[C@]4(C)[C@H]3CC[C@@]21C`: the outcome was inactive.

With `Cc1cc(SC2=C(O)C[C@@](CCc3ccc(N)cc3)(C(C)C)OC2=O)c(C(C)(C)C)cc1CO`, the AC50 was 57.6 µM (active).

As for `CCCCCCCCCCCCCCOS(=O)(=O)O`, the compound was classed as inactive.

Take `O=C(O)c1[nH]n(-c2ccc(S(=O)(=O)O)cc2)c(=O)c1N=Nc1ccc(S(=O)(=O)O)cc1`: the result was inactive.

Consider `CO[C@@H]1COCC[C@@H]1N[C@@H]1CC[C@@](C(=O)N2CCc3ncc(C(F)(F)F)cc3C2)(C(C)C)C1`, for which the compound was called inactive.

For the compound `CCCCOC(=O)CCCCC(=O)OCCCC`, the compound was classed as inactive.

For `CCCC[C@H]1CN(CC2CCOCC2)C(=O)OC12CCN(C1(C)CCN(C(=O)c3c(C)ncnc3C)CC1)CC2`, the result was inactive.

Consider `CC1(C)C(=O)NC(=O)N1CO`, for which the outcome was inactive.

In the case of `CCCCCCCCCCCCCCCCO`, the compound was classed as inactive.

On to `CCCCCCCC(=O)OC`, for which the result was inactive.

`CN(C)C(=O)NC1(c2ccccc2)CCN(CC[C@@]2(c3ccc(F)c(F)c3)CN(C(=O)c3ccccc3)CCO2)CC1`: the call was inactive.

As for `O=C(NS(=O)(=O)/C=C/c1cccs1)c1ccc(F)cc1Br`, the compound was called inactive.

Regarding `CCCCCCC(CCCCCCCCCCC(=O)OCC(COC(C)=O)OC(C)=O)OC(C)=O` (stereo not given), the AC50 is 39.6 µM (active).

As for `N[C@@H](Cc1c[nH]c2ccccc12)C(=O)O`, the result was inactive.

On to `CC(C)NCC(O)c1ccc(O)c(O)c1` (stereo not given), for which the call was inactive.

As to `NC1CCCCC1`, the outcome was inactive.

Consider `O=C(Oc1ccccc1)c1cccc(C(=O)Oc2ccccc2)c1`, for which the AC50 is 104 µM (active).

For `CC1=C(C)S(=O)(=O)CCS1(=O)=O`, the AC50 was 89.5 µM (active).

On to `O=C(O)c1cccnc1`, for which the compound was classed as inactive.

In the case of `COC(=O)[C@H]1[C@H]2C[C@@H]3c4[nH]c5cc(OC)ccc5c4CCN3C[C@H]2C[C@@H](OC(=O)c2cc(OC)c(OC)c(OC)c2)[C@@H]1OC`, the call was inactive.

With `Cc1ccc(-c2cc(C(F)(F)F)nn2-c2ccc(S(N)(=O)=O)cc2)cc1`, the outcome was inactive.

For the compound `CC(=O)OCC(COC(C)=O)OC(C)=O`, the result was inactive.

Regarding `O=C1O[C@H]([C@H](O)CO)C(O)=C1O`, the compound was called inactive.

As to `CC(C)c1cccc(C(C)C)c1`, the call was inactive.

As to `O=C(N[C@@H](c1ccccc1)[C@@H]1CCCCN1)c1cccc(C(F)(F)F)c1Cl`, the outcome was inactive.

As to `Oc1ccc(O)cc1`, the AC50 is 62.5 µM (active).

Consider `CC(COCC(C)OC(=O)c1ccccc1)OC(=O)c1ccccc1` (stereo not given), for which the outcome was inactive.

In the case of `CCCCCCCCCC[N+](C)(C)[O-]`, the outcome was inactive.

Turning to `O=C(O)CN(CC(=O)O)CC(=O)O`, the result was inactive.

For `C/C=C/C=C/C(=O)O`, the outcome was inactive.

For `CN(C)C(=O)NC1(c2ccccc2)CCN(CCC[C@]2(c3ccc(Cl)c(Cl)c3)CCCN(C(=O)c3ccccc3)C2)CC1`, the AC50 is 4.58 µM (active).

In the case of `CCc1nc(N)nc(N)c1-c1ccc(Cl)cc1`, the AC50 is 26.8 µM (active).

Regarding `CC(=O)OC1CC(C)OC(C)O1` (stereo not given), the call was inactive.

Take `CCC(C)N(C)C(=O)c1cc2ccccc2c(-c2ccccc2Cl)n1` (stereo not given): the AC50 was 106 µM (active).

`Cc1cn([C@H]2C=C[C@@H](CO)O2)c(=O)[nH]c1=O`: the call was inactive.

With `Oc1ccccc1O`, the compound was called inactive.

Values taken from PubChem BioAssay (EPA / NIEHS).
